Compounds with a hit are over-represented: about 3.4% of the library has one in this group of screens.
FBW7 activator: human FBW7 E3 ligase activation, primary screen; AlphaScreen FBW7–phospho-cyclin E peptide binding, activator screen; normalized activity (activation), % at 26.1 µM; actives 0.13% (n = 650,000); in the data active = normalized activity above about 1.9%;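 note: purified mutant Fbw7 with reduced substrate affinity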
Target sequence (Q969H0 whole entry, looked up): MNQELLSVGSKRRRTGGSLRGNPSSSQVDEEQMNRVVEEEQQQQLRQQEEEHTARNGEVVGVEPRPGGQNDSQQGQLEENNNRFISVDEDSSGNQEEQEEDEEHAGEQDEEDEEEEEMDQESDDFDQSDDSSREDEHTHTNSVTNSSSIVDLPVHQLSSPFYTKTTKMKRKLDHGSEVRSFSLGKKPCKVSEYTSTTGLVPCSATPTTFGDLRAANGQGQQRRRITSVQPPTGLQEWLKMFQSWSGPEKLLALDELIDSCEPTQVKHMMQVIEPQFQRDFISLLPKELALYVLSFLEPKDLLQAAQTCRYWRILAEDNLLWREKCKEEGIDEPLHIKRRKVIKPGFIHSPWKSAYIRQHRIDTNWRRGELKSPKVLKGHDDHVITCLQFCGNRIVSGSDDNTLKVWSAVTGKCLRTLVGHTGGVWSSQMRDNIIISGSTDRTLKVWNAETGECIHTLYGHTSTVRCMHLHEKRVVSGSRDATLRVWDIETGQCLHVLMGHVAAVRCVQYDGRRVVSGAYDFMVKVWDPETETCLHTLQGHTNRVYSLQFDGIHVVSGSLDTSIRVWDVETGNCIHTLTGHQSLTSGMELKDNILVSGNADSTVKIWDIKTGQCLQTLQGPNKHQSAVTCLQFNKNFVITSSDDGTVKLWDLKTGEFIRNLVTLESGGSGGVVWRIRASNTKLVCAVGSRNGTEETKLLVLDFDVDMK
GPR151 ag: activators of human GPR151; Q8TDV0; PathHunter beta-arrestin GPR151 cells, luminescence; activation, % at 11.2 µM; actives 1% (n = 650,000); AID 1508602; in the data active = activation above about 4.9%;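 note: 0% = median of compound wells and 100% = cells with positive control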
MITF primary: inhibitors of human MITF | actives 0.91% (n = 650,000) | AlphaScreen MITF homodimerization, bead proximity signal | AID 1259374 | inhibition, % at 2.6 µM; in the data active = inhibition above about 50%;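 note: 0% = vehicle wells with protein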
TEAD-YAP block: TEAD-YAP interaction inhibition; HEK-TIYL cells, TEAD-Gal4/YAP UAS-luciferase luminescence; inhibition, % at 9.12 µM; actives 1.4% (n = 640,000); in the data active = inhibition above about 32%;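 note: 0% = median of test compound wells and 100% = reference inhibitor wells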
GPR151 confirm: confirmation of human GPR151 activators. 6,700 tested, under 10 active. activation, % at 11.2 µM. AID 1508609. GPR151 PathHunter beta-arrestin cells, luminescence, 90 min; % of EA-reagent control over plate median. shares compounds with GPR151 ag;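 active = mean percent activation across replicates above the confirmation screen cutoff of 4.91%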
GPR119 counter: GPR119 activation, counter-screen for GPR151 activators; shares compounds with GPR151 ag; GPR119 PathHunter beta-arrestin cells, luminescence, 90 min; 0 = compound-well median, 100 = enzyme-acceptor control; activation, % at 11.2 µM; actives 0.3% (n = 6,700);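 active = mean percent activation in the counterscreen above 29.09%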;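 note: counterscreen on off-target GPR119 to flag nonselective hits from the GPR151 activator screen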
* hit, by the source's call; . = no result shown; ! = a repeat was not active.

SMILES	FBW7 activator	GPR151 ag	MITF primary	TEAD-YAP block	GPR151 confirm	GPR119 counter
CCCCN(C)c1nnc(NC(=O)Nc2ccc(Cl)cc2)s1	0	7.5*	5	-11	1	1
COc1cc(/C=N/n2c(-c3ccncc3)n[nH]c2=S)cc(Br)c1O	0	5.0*	-7	4	0	-7
CCOc1ccc(OC(=O)c2ccc(C(=O)Oc3ccc(OCC)cc3)nc2)cc1	0	-1	-12	-6	.	.
CCOc1ccc(/C=C2\SC(=S)N(C(C)C(=O)O)C2=O)cc1 (stereo not drawn)	0	11*	-1	-9	1	7
COc1ccc(-c2nnc(SCC(=O)c3cc(C)n(CC4CCCO4)c3C)o2)cc1 (stereo not drawn)	0	4.9*	2	-7	1	6
O=C(CSc1nc2ccccc2c(=O)n1NC(=O)Cc1ccccc1)NCC1CCCO1 (stereo not drawn)	0	0	3	-1	.	.
CN(C)c1cccc(Nc2ccc(N3CCC(C(=O)NCCc4ccc(O)cc4)CC3)nn2)c1	0	1	9	-5	.	.
O=C(NCc1cccc(C(F)(F)F)c1)C1CCN(c2ccc(NC3CCN(Cc4ccccc4)CC3)nn2)CC1	0	5.6*	15	38*	-1	-10
COc1ccc(-c2nc(NCCCN3CCCC3=O)c3ncn(C(C)C)c3n2)cn1	0	-2	10	17	.	.
CCC(C)C(=O)Nc1nc2c(s1)C(=O)CC(C(=O)N(C)Cc1nonc1C)C2 (stereo not drawn)	0	5.7*	-5	-17	0	2
O=C1CC(c2ccccc2)Sc2nc3ccccc3n21 (stereo not drawn)	0	1	5	-33	.	.
Cc1cc(C(=O)/C=C/c2ccc(OCC(=O)O)cc2)c(C)s1	0	6.1*	2	4	0	-4
CC(C)(C)c1ccc(-c2n[nH]c(=S)n2-c2ccccc2)cc1	0	5.1*!	13	1	-1	-13
CCNC(=S)NCCc1ccc(Cl)cc1	0	5.5*	11	-22	0	3
Cc1cc(C)n(-c2cc(NCCNC(=O)C(C)(C)Oc3ccc(Cl)cc3)nc(C)n2)n1	0	8.6*	-18	10	1	0
Cc1ccc(-c2cncc(-c3cc(Nc4ncccn4)nc(C)n3)c2)cc1	0	-1	42	1	.	.
COc1ccc(C(=O)OCc2ccc(Cl)cc2)cc1	0	-1	-19	-1	.	.
COc1ccc(C(=O)N(Cc2cccs2)C2CC(C)(C)NC(C)(C)C2)cc1	1	7.4*	5	13	0	5
CN1CCN(Cc2ccc(NC(=O)NCc3cccc4ccccc34)cc2)CC1	0	7.0*	-11	6	1	0
O=C(NCCCS(=O)(=O)N1CCN(c2ccccc2)CC1)c1ccco1	1	-1	15	-2	.	.
O=C(NCc1ccccc1F)c1c(O)c2c([nH]c1=O)CCCC2	0	0	8	8	.	.
NC(=O)c1cccc(NC(=O)c2ccccc2-n2cc(NC(=O)c3ccccc3)cn2)c1	0	0	3	-3	.	.
Cc1ccc2c(c1)c(=O)c1ccccc1n2CCCC(=O)Nc1ccc(Br)cn1	0	17*	-6	38*	0	16
CC1=C(C#N)C(c2ccc(C(C)C)cc2)C(C#N)=C(C)N1	0	9.9*	-3	4	0	11
Cc1cc2nc(C3CCCN3C(=O)CC3(C)C(=O)N=C4C=CC=CN43)[nH]c2cc1C (stereo not drawn)	1	8.0*	20	4	-1	0
SMILES	FBW7 activator	GPR151 ag	MITF primary	TEAD-YAP block	GPR151 confirm	GPR119 counter
COc1ccc(Cl)cc1NC(=O)CSc1nccn1-c1ccccc1C	0	5.2*	-1	-2	-1	-13
C=CCOc1ccc(/C(O)=C2/C(=O)C(=O)N(CCN(CC)CC)C2c2ccc(C)cc2)c(C)c1 (stereo not drawn)	0	7.1*	-7	5	0	-3
COc1ccc(N(CC(=O)N2CCCCC2)S(=O)(=O)c2ccc(C)cc2)cc1	0	2	-3	3	.	.
O=C(COc1ccccc1)Nc1ccccc1NC(=O)COc1ccccc1	0	5.8*	-3	14	0	5
COC(=O)c1c(NC(=O)C(C)C)sc(C(=O)Nc2cccc([N+](=O)[O-])c2)c1C	0	1	-1	-75	.	.
CCCS(=O)(=O)N1CCCC(N(C)CCc2ccccc2)C1 (stereo not drawn)	0	-1	5	15	.	.
C=CCN1C(=O)/C(=C/c2cc(Cl)c(OCC(=O)O)c(OCC)c2)C(=O)NC1=S	0	-3	23	-9	.	.
O=S(=O)(c1ccc(Oc2ccc(S(=O)(=O)N3CCC4(CC3)OCCO4)cc2)cc1)N1CCC2(CC1)OCCO2	0	8.5*	-6	5	0	0
CC(C)c1ccc(N(CC(=O)N2CCN(c3ccc(F)cc3)CC2)S(C)(=O)=O)cc1	0	3	1	1	.	.
CC1(C)C2CC[C@]3(C)C(C(=O)C=C4[C@@H]5C[C@@](C)(C(=O)O)CC[C@]5(C)CC[C@]43C)[C@@]2(C)CC[C@@H]1OC(=O)CCC(=O)O (stereo partly drawn)	0	5.2*!	10	0	1	5
Cc1ccc(NC(=O)C2CC(=O)N=C(N)S2)cc1 (stereo not drawn)	1	-1	14	-3	.	.
COc1cc(C(=O)N2CCN(c3ccc(F)cc3)CC2)cc(OC)c1OC	0	1	7	-1	.	.
C/C(=C\c1ccccc1)CN1CCc2nnc(CNC(=O)c3cc(C)oc3C)n2CC1	0	2	12	12	.	.
Cc1[nH]c(=O)[nH]c(=O)c1NC(=O)c1cccc2c(Br)cccc12	0	0	0	5	.	.
Cc1noc(C)c1NC(=O)N1CCC2(CC1)NCCc1c2[nH]c2ccc(Cl)cc12	0	-1	14	-5	.	.
Cc1nccc2[nH]c(=O)c(C(=O)NCCc3ccccc3)cc12	0	7.3*	4	9	0	3
CC(C)C(=O)NCCc1nnc2n1CCN(Cc1cc3ccccc3o1)CC2	0	0	8	7	.	.
CC1CCC(C(C)C)C(OC(=O)Cn2c[n+](CC(=O)OC3CC(C)CCC3C(C)C)c3ccccc32)C1 (stereo not drawn)	0	1	14	5	.	.
N#CC1(C#N)CC(C=O)=C(N)C1(C#N)CC(=O)C12CC3CC(CC(C3)C1)C2 (stereo not drawn)	0	14*	4	6	1	7
O=C(CSc1nc2ccccc2c(=O)n1CCC(=O)N1CCN(c2ccccc2)CC1)NC1CCCC1	0	2	-3	-2	.	.
Cc1cc(C(=O)N(Cc2ccco2)c2nc3c(C(C)C)cccc3s2)no1	0	-2	6	-4	.	.
CCc1nnc(NC(=O)C2(c3cccc(F)c3)CCCC2)s1	0	5.2*	8	0	1	-2
CC(=O)NCC1Cc2cc(-c3cnccn3)cc(Cl)c2O1 (stereo not drawn)	0	1	-7	-7	.	.

Compound activity from PubChem BioAssay.
